In PubChem BioAssay (NCATS) one finds Potency data, which are given here for 17 compounds.

Records with an inconclusive call do not appear. A call without a number means that no potency is given here. The source made the active and inactive calls. Calls come from the whole dose curve; as a rule, active = well fitted inhibition curve with a large enough effect; inconclusive = small, poorly fitted or top-dose-only effect; inactive = no such curve, though single readings can be large or run the other way.

The nature of the assay: Primary qHTS for small molecule stabilizers of the endoplasmic reticulum resident proteome: Secreted ER Calcium Modulated Protein (SERCaMP) assay (AID 1508630). The note with it: SH-SY5Y GLuc-SERCaMP (Gaussia luciferase released on ER calcium loss) secretion, thapsigargin, luminescence; series mostly up to 38.4 µM. The gist of the method: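 GLuc-SERCaMP-expressing SH-SY5Y cells, pretreated 16 h with compound, are challenged with thapsigargin to empty ER calcium stores; after 4 h, coelenterazine is added directly to the medium and luminescence is imaged.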
(qHTS replaces the single test concentration by a dilution series.)
For `CN(C)NC(=O)CCC(=O)O`, the Potency entry was “inactive”.

As for `COc1ccc(C(=O)c2c(C)n(CCN3CCOCC3)c3cc(I)ccc23)cc1`, the Potency result is “inactive”.

For the compound `CCCC[N+]1(C)[C@H]2CC(OC(=O)[C@H](CO)c3ccccc3)C[C@H]1[C@H]1O[C@H]12` (some centres not stated), the Potency result is “inactive”.

Take `CCNC(=O)CC1N=C(c2ccc(Cl)cc2)c2cc(OC)ccc2-n2c(C)nnc21` (configuration not stated): the Potency result is “inactive”.

Regarding `CCOP(=O)(OCC)C(C)NC(=O)N(CCCl)N=O` (configuration not stated), the Potency entry is “inactive”.

In the case of `O=C(N[C@H]1CN2CCC1CC2)c1ccc(Cl)cc1`, the Potency entry was “inactive”.

In the case of `O=C1C=CC[C@@H]2[C@H]3CCCN4CCC[C@@H](CN12)[C@@H]34`, the Potency entry was “inactive”.

Consider `O=C(Oc1ccc([N+](=O)[O-])cc1)N1CCC(C(O)(c2ccc3c(c2)OCO3)c2ccc3c(c2)OCO3)CC1`, for which the Potency result was “inactive”.

On to `Cc1ccccc1-n1c(Cn2cnc3c(N)ncnc32)nc2cccc(C)c2c1=O`, for which the Potency result was “inactive”.

For `CCCN1CCO[C@@H]2c3cc(O)ccc3OC[C@H]21`, the Potency result was “inactive”.

In the case of `CCN(CC)C(=O)c1ccc(C2=CC3(CCNCC3)Oc3cccc(O)c32)cc1`, the Potency result was “inactive”.

In the case of `O=S(=O)(F)Cc1ccccc1`, the Potency entry was “inactive”.

`O=c1cccc2n1CC1CNC[C@H]2C1`: the Potency entry is “inactive”.

On to `CCOC(=O)c1c(C(C#N)=CN)c2ccc(Cl)c(Cl)c2n1C`, for which the Potency result is “inactive”.

For the compound `C[C@]12CC[C@@H]3[C@@H](CCC4=CC(=O)CC[C@@H]43)[C@@H]1CC[C@@H]2OC(=O)CCc1ccccc1`, the Potency entry was “inactive”.

As for `O=S(=O)(CC1CS1)c1ccc(Oc2ccccc2)cc1` (configuration not stated), the Potency result is “inactive”.

For `CCCCCC[C@H]1C(=O)O[C@H](C)[C@H](NC(=O)c2cccc(NC=O)c2O)C(=O)O[C@@H](C)[C@@H]1OC(=O)CC(C)C`, the Potency result is “inactive”.
